Records with an inconclusive call do not appear. The source made the active and inactive calls. How the source made its calls: active means hit-call score of the fitted dose curve at least 0.9, where 1 is the maximum; inconclusive means response in the unintended direction; inactive means score below 0.9.
The molecules below were run on glucuronosyltransferase (UGT1A1), UGT1A1 (gene 54658) (assay: CLD_UGT1A1_24hr: CellzDirect (CLD) Gene Expression Assay for glucuronosyltransferase (UGT1A1) at 24 hours (AID 2283696)).
Description: CLD_24hr is a cell-based, multiplexed-readout assay that uses hepatocyte, a human liver primary cell, with measurements taken at 24 hours after chemical dosing in a 96-well plate.CLD_UGT1A1_24hr is one of 16 assay component(s) measured or calculated from the CLD_24hr assay. It is designed to make measurements of mRNA induction, a form of inducible reporter, as detected with chemiluminescence signals by Quantitative Nuclease Protection Assay (qNPA) technology.Data from the assay component CLD_UGT1A1_24hr was analyzed at the endpoint, CLD_UGT1A1_24hr, in the positive analysis fitting direction relative to DMSO as the negative control and baseline of activity. Using a type of inducible reporter, gain-of-signal activity can be used to understand changes in the reporter gene as they relate to the gene UGT1A1. Furthermore, this assay endpoint can be referred to as a primary readout. To generalize the intended target to other relatable targets, this assay endpoint is annotated to the transferase intended target family, where subfamily is glucuronosyltransferase.
Human hepatocyte cultures were treated daily for two consecutive days with fresh dosing solutions containing appropriate concentrations of the 320 ToxCast chemicals (chemical identities were blinded to CellzDirect and other ToxCast collaborators), vehicle control (0.2% DMSO), and positive control inducers as summarized in Table 1. Due to the large number of treatment groups and chemicals examined, the ToxCast chemicals were divided into two groups (spanning two independent cultures of hepatocytes from separate donor preparations (Hu778: ToxCast plates 1 and 2; Hu776: ToxCast plates 3 and 4). Each preparation of human hepatocyte cultures was treated with respective vehicle control, medium only control, set of six positive controls/reference chemicals for the five hepatic receptor pathways, and a subset of eight of the ToxCast chemicals (indoxacarb, pyrithiobac-sodium, norflurazon, cyhalofop-butyl, methomyl, thiram, acetochlor, and propiconazole). These replicate data, coupled with internal replicates designed within the blinded ToxCast chemical library, provided additional data to evaluate interindividual differences between hepatocyte preparations and their potential impact on chemical profiles.Cell morphology and integrity were evaluated using phase-contrast microscopy as an indicator of hepatocyte cell health (Tyson & Green, 1987). Cultures for each treatment group (i.e., media, vehicle [0.2% DMSO], positive control inducers [multiple concentrations], and the ToxCast chemicals [multiple concentrations]) were observed and cell morphology was assessed relative to vehicle control cultures at each harvest time point (0, 6, 24, or 48 h). […] Images were evaluated at the conclusion of the study to assess changes in cell integrity and account for the effects of chemical exposure on uncharacteristic changes in concentration-dependent gene expression profiles. The results from these determinations of apparent cytotoxicity were annotated (yes/no) alongside the corresponding qNPA data for reference.At the conclusion of each treatment period, hepatocyte cultures (96-well) were washed with 1 volume of HBSS, lysed by addition of 25 ul ArrayPlate lysis buffer (HTG, Tucson, AZ), and 70 ul/well of Denaturation Oil, denatured by incubation at 95C for 10 min, and frozen at approximately -70C until analysis by nuclease protection assay (qNPA) (Roberts et al., 2007). For qNPA analysis, cell lysates were thawed at 50C for approximately 30 min, qNPA probes were added, and samples were incubated at 95C for 10 min to begin the detection process by denaturing the target RNA, dissociating the duplexes and secondary structure hybridization. At the conclusion of the hybridization period, S1 nuclease reagent was added to each sample to digest all nonprotected nucleotides at 50C for 60-90 min. […]

Compound | outcome | AC50
CCc1cccc(CC)c1N(COC)C(=O)CCl | inactive | 
O=C(O)c1cc(Oc2ccc(C(F)(F)F)cc2Cl)ccc1[N+](=O)[O-] | inactive | 
CN(C)NC(=O)CCC(=O)O | inactive | 
Cc1cc(C2CC2)nc(Nc2ccccc2)n1 | inactive | 
CCC(=O)Nc1ccc(Cl)c(Cl)c1 | inactive | 
CSc1nc(NC(C)C)nc(NC(C)C)n1 | inactive | 
CCOP(=S)(OCC)SCCSCC |  | 24.6 µM (active)
CCCCN(CC)c1c([N+](=O)[O-])cc(C(F)(F)F)cc1[N+](=O)[O-] |  | 9.11 µM (active)
C[Si](Cn1cncn1)(c1ccc(F)cc1)c1ccc(F)cc1 | inactive | 
CCc1cnc(C2=NC(C)(C(C)C)C(=O)N2)c(C(=O)O)c1 (stereo not given) | inactive | 
CC1(C(=O)Nc2ccc(O)c(Cl)c2Cl)CCCCC1 | inactive | 
CCOP(=S)(OCC)Oc1ccc2c(C)c(Cl)c(=O)oc2c1 |  | 1.09 µM (active)
Nc1nc(N)nc(NC2CC2)n1 | inactive | 
CN1COCN(Cc2cnc(Cl)s2)C1=N[N+](=O)[O-] | inactive | 
C#CCC1=C(C)C(OC(=O)C2C(C=C(C)C)C2(C)C)CC1=O (stereo not given) | inactive | 
CC(Oc1cccc(Cl)c1)C(=O)O (stereo not given) | inactive | 
C[N+]1(C)CCCCC1 | inactive | 
CC(=NC#N)N(C)Cc1ccc(Cl)nc1 | inactive | 
COP(=O)(OC)OC(Br)C(Cl)(Cl)Br (stereo not given) | inactive | 
CCC(CC)Nc1c([N+](=O)[O-])cc(C)c(C)c1[N+](=O)[O-] | inactive | 

Compound | outcome | AC50
CCCOc1nn(C(=O)NS(=O)(=O)c2ccccc2C(=O)OC)c(=O)n1C | inactive | 
C#CC(C)(C)NC(=O)c1cc(Cl)cc(Cl)c1 |  | 1.69 µM (active)
CCOC(=O)CC(SP(=O)(OC)OC)C(=O)OCC (stereo not given) | inactive | 
S=C1NCCN1 | inactive | 
O=c1ccc(=O)[nH][nH]1 | inactive | 
CNC(=O)ON=C(SC)C(=O)N(C)C | inactive | 
CCOC(=O)COc1cc(-c2nn(C)c(OC(F)F)c2Cl)c(F)cc1Cl | inactive | 
CC(C)=CC1C(C(=O)OCN2C(=O)C3=C(CCCC3)C2=O)C1(C)C (stereo not given) | inactive | 
CCOP(=O)(SC(C)CC)N1CCSC1=O (stereo not given) | inactive | 
CCC(=NOC/C=C/Cl)C1=C(O)CC(C2CCOCC2)CC1=O (stereo not given) | inactive | 
COc1ccc(C(=CC(=O)N2CCOCC2)c2ccc(Cl)cc2)cc1OC | inactive | 
CCCSP(=O)(OCC)SCCC | inactive | 
CCCOCC(=Nc1ccc(Cl)cc1C(F)(F)F)n1ccnc1 | inactive | 
CCCCSP(=O)(SCCCC)SCCCC |  | 1.9 µM (active)
CCOP(=O)(NC(C)C)Oc1ccc(SC)c(C)c1 (stereo not given) | inactive | 
CCOP(=S)(Oc1cnc(C(C)(C)C)nc1)OC(C)C (stereo not given) |  | 3.14 µM (active)
CCNc1nc(Cl)nc(NC(C)(C)C#N)n1 | inactive | 
CC[C@H](C)[C@H]1O[C@]2(C=C[C@@H]1C)C[C@@H]1C[C@@H](C/C=C(\C)[C@@H](O[C@H]3C[C@H](OC)[C@@H](O[C@H]4C[C@H](OC)[C@@H](NC)[C@H](C)O4)[C@H](C)O3)[C@@H](C)/C=C/C=C3\CO[C@@H]4[C@H](O)C(C)=C[C@@H](C(=O)O1)[C@]34O)O2 | inactive | 
CNc1cnn(-c2cccc(C(F)(F)F)c2)c(=O)c1Cl | inactive | 
CC(C)[C@H](C(=O)O[C@H](C#N)c1cccc(Oc2ccccc2)c1)c1ccc(Cl)cc1 | inactive | 
